# Source: the supplement of paper PMC8728848
# The entries come from a sample that favours the strongest signals as a whole.
# How the values were obtained:
# Test in all cases: glycan array binding signal (z-score within array); higher = stronger binding
# Conditions in all cases: glycan notation: IUPAC condensed, linker removed
# [1] = biological target: Neu5Ac(a2-6)Gal(b1-4)GlcNAc(b1-2)Man(a1-3)Man(b1-4)GlcNAc(b1-4)GlcNAc
# How it was run: (§1)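 Columns mapping to the same glycan were averaged after glycan names were converted to IUPAC-condensed notation. The data come from 3228 arrays in the Consortium for Functional Glycomics database, limited to those with an available protein sequence. Binding is reported as a within-array Z-score averaged across arrays of one protein sequence and across linkers.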
# [2] = biological target: Neu5Ac(a2-6)Gal(b1-4)GlcNAc(b1-2)Man(a1-3)[GlcNAc(b1-4)][Neu5Ac(a2-6)Gal(b1-4)GlcNAc(b1-2)Man(a1-6)]Man(b1-4)GlcNAc(b1-4)GlcNAc
# How it was run: as §1
# [3] = biological target: Neu5Ac(a2-6)Gal(b1-4)GlcNAc(b1-2)Man(a1-3)[Man(a1-6)]Man(b1-4)GlcNAc(b1-4)GlcNAc
# How it was run: as §1
# [4] = biological target: Neu5Gc(a2-8)Neu5Gc(a2-3)Gal(b1-4)GlcNAc
# How it was run: as §1
# [5] = biological target: Fuc(a1-2)Gal(b1-3)GalNAc(b1-3)Gal
# How it was run: as §1
# [6] = biological target: Fuc(a1-2)Gal(b1-3)GalNAc(b1-4)[Neu5Ac(a2-3)]Gal(b1-4)Glc
# How it was run: as §1
# [7] = biological target: Fuc(a1-2)Gal(b1-3)GlcNAc
# How it was run: as §1
# [8] = biological target: Fuc(a1-2)Gal(b1-4)Glc
# How it was run: as §1
# [9] = biological target: Fuc(a1-2)[Gal(a1-3)]Gal(b1-4)GlcNAc
# How it was run: as §1
# [10] = biological target: Fuc(a1-2)[GalNAc(a1-3)]Gal(b1-4)Glc
# How it was run: as §1
# [11] = biological target: Fuc(a1-2)[GalNAc(a1-3)]Gal(b1-4)GlcNAc(b1-3)Gal(b1-4)GlcNAc(b1-3)Gal(b1-4)GlcNAc
# How it was run: as §1
# [12] = biological target: Fuc(a1-3)GlcNAc
# How it was run: as §1
# [13] = biological target: Fuc(a1-3)[Gal(b1-4)]GlcNAc(b1-3)GalNAc
# How it was run: as §1
# [14] = biological target: Gal(a1-3)Gal(b1-3)Glc
# How it was run: as §1
# [15] = biological target: Gal(a1-3)Gal(b1-3)GlcNAc(b1-2)Man(a1-3)[Gal(a1-3)Gal(b1-3)GlcNAc(b1-2)Man(a1-6)]Man(b1-4)GlcNAc(b1-4)GlcNAc
# How it was run: as §1
# [16] = biological target: Gal(a1-3)Gal(b1-3)GlcNAc(b1-6)GalNAc
# How it was run: as §1
# [17] = biological target: Gal(a1-4)Gal(b1-4)Glc
# How it was run: as §1
# [18] = biological target: Gal(b1-3)Gal(b1-4)GlcNAc
# How it was run: as §1
# [19] = biological target: Gal(b1-3)GalNAc(b1-4)[Neu5Ac(a2-3)]Gal(b1-4)Glc
# How it was run: as §1
# [20] = biological target: Gal(b1-3)GlcNAc(a1-6)Gal(b1-4)GlcNAc
# How it was run: as §1
# [21] = biological target: Gal(b1-3)GlcNAc(b1-2)Man
# How it was run: as §1
# [22] = biological target: Gal(b1-3)GlcNAc(b1-3)Gal(b1-4)GlcNAc(b1-6)[Gal(b1-3)GlcNAc(b1-3)]Gal(b1-4)Glc
# How it was run: as §1
# [23] = biological target: Gal(b1-3)[Fuc(a1-4)]GlcNAc(b1-3)Gal(b1-3)[Fuc(a1-4)]GlcNAc
# How it was run: as §1
# [24] = biological target: Gal(b1-4)GlcNAc(b1-2)Man(a1-3)[Gal(b1-4)GlcNAc(b1-2)Man(a1-6)][Gal(b1-4)GlcNAc(b1-4)]Man(b1-4)GlcNAc(b1-4)[Fuc(a1-6)]GlcNAc
# How it was run: as §1
# [25] = biological target: Gal(b1-4)GlcNAc(b1-2)Man(a1-3)[Man(a1-6)]Man(b1-4)GlcNAc(b1-4)GlcNAc
# How it was run: as §1
# [26] = biological target: Gal(b1-4)GlcNAc(b1-2)Man(a1-6)[GlcNAc(b1-2)Man(a1-3)]Man(b1-4)GlcNAc(b1-4)GlcNAc
# How it was run: as §1
# [27] = biological target: Gal(b1-4)GlcNAc(b1-2)[Gal(b1-4)GlcNAc(b1-6)]Man(a1-6)[GlcNAc(b1-4)][Gal(b1-4)GlcNAc(b1-2)Man(a1-3)]Man(b1-4)GlcNAc(b1-4)GlcNAc
# How it was run: as §1
# [28] = biological target: Gal(b1-4)GlcNAc(b1-3)[Gal(b1-4)GlcNAc(b1-6)]GalNAc
# How it was run: as §1
# [29] = biological target: Gal3S(b1-4)Glc
# How it was run: as §1
# [30] = biological target: Gal3S6S(b1-4)GlcNAc
# How it was run: as §1
# [31] = biological target: Gal3S6S(b1-4)GlcNAc6S
# How it was run: as §1
# [32] = biological target: Glc(a1-6)Glc(a1-6)Glc
# How it was run: as §1
# [33] = biological target: Glc(b1-6)Glc
# How it was run: as §1
# [34] = biological target: GlcNAc(a1-4)Gal(b1-3)GlcNAc
# How it was run: as §1
# [35] = biological target: GlcNAc(a1-4)Gal(b1-4)GlcNAc(b1-3)Gal(b1-4)GlcNAc
# How it was run: as §1
# [36] = biological target: GlcNAc(b1-3)Gal(b1-4)GlcNAc(b1-6)[GlcNAc(b1-3)]Gal(b1-4)GlcNAc
# How it was run: as §1
# [37] = biological target: GlcNAc(b1-3)[GlcNAc(b1-6)]GalNAc
# How it was run: as §1
# [38] = biological target: GlcNAc(b1-4)GlcNAc(b1-4)GlcNAc(b1-4)GlcNAc(b1-4)GlcNAc
# How it was run: as §1
# [39] = biological target: Man(a1-2)Man(a1-2)Man(a1-3)Man
# How it was run: as §1
# [40] = biological target: MurNAc(b1-4)GlcNAc
# How it was run: as §1
# [41] = biological target: Neu5Ac(a2-3)Gal(b1-3)GalNAc(b1-4)[Neu5Ac(a2-8)Neu5Ac(a2-3)]Gal(b1-4)Glc
# How it was run: as §1
# [42] = biological target: Neu5Ac(a2-3)Gal(b1-4)GlcNAc(b1-3)Gal(b1-4)GlcNAc(b1-3)[Neu5Ac(a2-3)Gal(b1-4)GlcNAc(b1-3)Gal(b1-4)GlcNAc(b1-6)]GalNAc
# How it was run: as §1
# [43] = biological target: Neu5Ac(a2-3)Gal(b1-4)GlcNAc(b1-3)[Neu5Ac(a2-3)Gal(b1-4)GlcNAc(b1-6)]GalNAc
# How it was run: as §1
# [44] = biological target: Neu5Ac(a2-3)Gal6S(b1-4)[Fuc(a1-3)]GlcNAc
# How it was run: as §1
# [45] = biological target: Neu5Ac(a2-6)Gal(b1-4)GlcNAc(b1-2)Man(a1-3)[Neu5Ac(a2-3)Gal(b1-4)GlcNAc(b1-2)Man(a1-6)]Man(b1-4)GlcNAc(b1-4)GlcNAc
# How it was run: as §1
# [46] = biological target: Neu5Ac(a2-6)Gal(b1-4)GlcNAc(b1-2)Man(a1-3)[Neu5Ac(a2-6)Gal(b1-4)GlcNAc(b1-2)Man(a1-6)]Man(b1-4)GlcNAc(b1-4)GlcNAc
# How it was run: as §1
# [47] = biological target: Neu5Ac(a2-6)Gal(b1-4)GlcNAc(b1-3)Gal(b1-4)GlcNAc(b1-3)GalNAc
# How it was run: as §1
# [48] = biological target: Neu5Ac(a2-6)Gal(b1-4)GlcNAc(b1-3)GalNAc
# How it was run: as §1
# [49] = biological target: Neu5Ac(a2-8)Neu5Ac(a2-3)Gal(b1-3)GalNAc(b1-4)[Neu5Ac(a2-3)]Gal(b1-4)Glc
# How it was run: as §1
# [50] = biological target: Neu5Ac(a2-8)Neu5Ac(a2-3)[Gal(b1-3)GalNAc(b1-4)]Gal(b1-4)Glc
# How it was run: as §1
# [51] = biological target: Neu5Ac(a2-8)Neu5Ac(a2-8)Neu5Ac(a2-3)[Gal(b1-3)GalNAc(b1-4)]Gal(b1-4)Glc
# How it was run: as §1
# [52] = biological target: Neu5Ac(a2-8)Neu5Gc(a2-3)Gal(b1-4)GlcNAc
# How it was run: as §1
# [53] = biological target: Neu5Gc(a2-3)Gal(b1-4)Glc
# How it was run: as §1
# [54] = biological target: Neu5Gc(a2-3)Gal(b1-4)[Fuc(a1-4)]GlcNAc
# How it was run: as §1
binder,measurement,setting,value
"UDA (Urtica dioica), P11218 (protein) MMMRFLSAVVIMSSAMAVGLVSAQRCGSQGGGGTCPALWCCSIWGWCGDSEPYCGRTCENKCWSGERSDHRCGAAVGNPPCGQDRCCSVHGWCGGGNDYCSGSKCQYRCSSSVRGPRVALSGNSTANSIGNVVVTEPLFDQMFSHRKDCPSQGFYSYHSFLVAAESFPAFGTIGDVATRKREVAAFLAHISQATSGERSDVENPHAWGLCHINTTTVTENDFCTSSDWPCAAGKKYSPRGPIQLTHNFNYGLAGQAIGEDLIQNPDLVEKDPIISFKTALWFWMSQHDNKPSCHDIVLNANSAANRIPNKGVIGNIISRAFGHDDFAVRSSSIGFYKRYCDMLGVSYGHDLKYWFDNTPSSEFQRIQMRVAA",glycan array binding signal (z-score),[1],1.69
same,glycan array binding signal (z-score),[2],-0.179
same,glycan array binding signal (z-score),[3],4.09
same,glycan array binding signal (z-score),[4],-0.107
"OVGAL11 (Ovis aries), AAF64320 (protein) MDSLPNPYLQSVSLTVCYMVKIKANLLSAFGKNPELQVDFGTGTGQGGNIPFRFWYCDGMVVMNTFTDGSWQKEEKVLTDAFVPGQPFELQFLVLEKEYQVFVKNKPICQFAHRLPLQSVKMLDVRGDIVLTSVDTL",glycan array binding signal (z-score),[5],1.72
same,glycan array binding signal (z-score),[6],6.31
same,glycan array binding signal (z-score),[7],-0.096
same,glycan array binding signal (z-score),[8],-0.057
same,glycan array binding signal (z-score),[9],0.2
same,glycan array binding signal (z-score),[10],0.204
same,glycan array binding signal (z-score),[11],-0.076
same,glycan array binding signal (z-score),[12],4.51
same,glycan array binding signal (z-score),[13],-0.106
same,glycan array binding signal (z-score),[14],-0.398
same,glycan array binding signal (z-score),[15],-0.081
same,glycan array binding signal (z-score),[16],-0.082
same,glycan array binding signal (z-score),[17],-0.104
same,glycan array binding signal (z-score),[18],-0.063
same,glycan array binding signal (z-score),[19],1.62
same,glycan array binding signal (z-score),[20],-0.11
same,glycan array binding signal (z-score),[21],-0.023
same,glycan array binding signal (z-score),[22],-0.113
same,glycan array binding signal (z-score),[23],-0.101
same,glycan array binding signal (z-score),[24],-0.011
same,glycan array binding signal (z-score),[25],-0.086
same,glycan array binding signal (z-score),[26],-0.094
same,glycan array binding signal (z-score),[27],-0.095
same,glycan array binding signal (z-score),[28],0.686
same,glycan array binding signal (z-score),[29],0.199
same,glycan array binding signal (z-score),[30],-0.175
same,glycan array binding signal (z-score),[31],0.724
same,glycan array binding signal (z-score),[32],-0.089
same,glycan array binding signal (z-score),[33],0.568
same,glycan array binding signal (z-score),[34],-0.114
same,glycan array binding signal (z-score),[35],-0.089
same,glycan array binding signal (z-score),[36],-0.102
same,glycan array binding signal (z-score),[37],-0.084
same,glycan array binding signal (z-score),[38],-0.316
same,glycan array binding signal (z-score),[39],4.38
same,glycan array binding signal (z-score),[40],-0.098
same,glycan array binding signal (z-score),[41],-0.069
same,glycan array binding signal (z-score),[42],-0.068
same,glycan array binding signal (z-score),[43],-0.097
same,glycan array binding signal (z-score),[44],-0.219
same,glycan array binding signal (z-score),[45],-0.08
same,glycan array binding signal (z-score),[46],-0.138
same,glycan array binding signal (z-score),[47],-0.065
same,glycan array binding signal (z-score),[48],-0.082
same,glycan array binding signal (z-score),[49],1.75
same,glycan array binding signal (z-score),[50],13.5
same,glycan array binding signal (z-score),[51],-0.044
same,glycan array binding signal (z-score),[52],0.807
same,glycan array binding signal (z-score),[53],-0.214
same,glycan array binding signal (z-score),[54],0.714
